For 30 compounds, Potency results are on record in PubChem BioAssay (NCATS).

Results filed as inconclusive are left out. Entries that show only a call come without a potency. Activity calls are given as the source filed them. The call rests on the fitted dose curve; in most records, active means well fitted inhibition curve with a large enough effect; inconclusive means small, poorly fitted or top-dose-only effect; inactive means flat fitted curve, though single readings scatter.

Sequence of Glutathione peroxidase 1 (Homo sapiens) (P07203 whole entry, looked up): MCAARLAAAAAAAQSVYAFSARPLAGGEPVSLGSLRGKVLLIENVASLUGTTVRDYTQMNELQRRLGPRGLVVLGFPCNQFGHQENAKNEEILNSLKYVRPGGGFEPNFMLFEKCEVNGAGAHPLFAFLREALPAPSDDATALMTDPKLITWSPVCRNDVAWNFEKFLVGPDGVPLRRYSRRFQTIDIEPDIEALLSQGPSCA

This assay concerns the target Glutathione peroxidase 1 (Homo sapiens) (UniProt P07203). Description: Primary qHTS Assay for Inhibitors of Recombinant Selenoprotein Glutathione Peroxidase 1 (GPX1) (AID 1845191). Further: nearly all actives have a fitted effect of over 65% in size. Particulars: recombinant GPX1, GR-coupled NADPH fluorescence, 15 min; series mostly up to 27.7 µM. In a few lines:
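NADPH consumption tracked by fluorescence at 340/450 nm between t=0 and t=15 min, room temperature. Final mix: 10 nM GPX1, 100 nM glutathione reductase, 1 mM GSH, 0.5 mM NADPH, 0.5 mM cumene hydroperoxide, 0.01% BSA; 30 min compound–enzyme preincubation.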
A general note: qHTS replaces the single test concentration by a dilution series.
Take `CC(O)C/C=C/C=C/C(=O)OC1C=C2COC(=O)C2(O)C2(C)CCCC(C)(C)C12` (stereo not given): the Potency entry was “inactive”.

Turning to `C[C@@H]1O[C@@H](O[C@H]2[C@H](O)[C@@H](O)[C@H](OC[C@H]3O[C@@H](OC(=O)[C@]45CCC(C)(C)C[C@H]4C4=CCC6[C@@]7(C)C[C@@H](O)[C@H](O)[C@@](C)(CO)C7[C@H](O)C[C@@]6(C)[C@]4(C)CC5)[C@H](O)[C@@H](O)[C@@H]3O)O[C@@H]2CO)[C@H](O)[C@H](O)[C@H]1O` (stereo not given in full), the Potency entry is “inactive”.

Consider `C=C1CC/C=C(/C(=O)O)CCC2C1CC2(C)C` (stereo not given), for which the Potency entry was “inactive”.

As for `CCOc1ncc(S(=O)(=O)N2CCN(CC)CC2)cc1-c1nc2c(CC)n(CCOC)nc2c(=O)[nH]1`, the Potency result was “inactive”.

For `O=C1C[C@@]2(C(=O)N1)C(=O)N(Cc1ccc(Br)cc1F)C(=O)c1cccn12`, the Potency result is “inactive”.

For the compound `COCC1OC(n2cnc3c(=O)[nH]cnc32)C(O)C1O` (stereo not given), the Potency result is “inactive”.

Take `O=C(OC[C@H]1O[C@@H](Oc2ccccc2COC(=O)C2(O)C=CCCC2O)[C@H](O)[C@@H](O)[C@@H]1O)c1ccccc1` (stereo not given in full): the Potency result is “inactive”.

On to `C=C1C(OC(C)=O)[C@@]23CCC4[C@](C)(C(=O)O)CCC[C@@]4(C)[C@]2(O)CC[C@H]1C3` (stereo not given in full), for which the Potency result was “inactive”.

For the compound `C[C@H]1CCN2C[C@]34C[C@@]5(C(=O)Nc6c5ccc5c6OC=CC(C)(C)O5)C(C)(C)C3C[C@]12C(=O)N4C` (stereo not given in full), the Potency result was “inactive”.

On to `CC(CCc1ccc(O)cc1)O[C@@H]1O[C@H](CO[C@@H]2OC(CO)[C@H](O)[C@H]2O)[C@@H](O)[C@H](O)[C@H]1O` (stereo not given in full), for which the Potency entry was “inactive”.

In the case of `CC1=CC(=O)C2C(C)(C)CCC[C@]2(C)[C@H]1CC[C@H](C)CC(=O)O` (stereo not given in full), the Potency result is “inactive”.

With `O=C(OC1C=C(CO)C2C(OC3OC(CO)C(O)C(O)C3O)OC=CC12O)c1ccc(O)cc1` (stereo not given), the Potency entry is “inactive”.

As to `COC(=O)C1=COC(O[C@@H]2O[C@H](CO)[C@@H](O)[C@H](O)[C@H]2O)[C@@H]2[C@@](C)(O)[C@@H](OC(=O)/C=C/c3ccccc3)C[C@]12O` (stereo not given in full), the Potency result is “inactive”.

Turning to `C/C=C(/C)C(=O)O[C@H]1C[C@]2(C)O[C@@H]2[C@@H](OC(C)=O)[C@@]2(C)CC[C@@](O)(C(C)C)[C@H]12`, the Potency result is “inactive”.

On to `CC(=O)N[C@H]1[C@H](O[C@H]2CC[C@]3(C)C4CC=C5[C@@H]6CC(C)(C)CC[C@]6(C(=O)O)[C@H](O)C[C@@]5(C)[C@]4(C)CC[C@H]3C2(C)C)O[C@H](CO)[C@@H](O)[C@@H]1O` (stereo not given in full), for which the Potency entry was “inactive”.

For `CC(CC(C)O[C@@H]1O[C@H](CO)[C@@H](O)[C@H](O)[C@H]1O)OC(=O)/C=C/c1ccc(O)cc1` (stereo not given in full), the Potency entry was “inactive”.

Consider `COC(=O)C1=CO[C@@H](O[C@@H]2O[C@H](CO)[C@@H](O)[C@H](O)[C@H]2O)[C@H]2[C@@H]1[C@H](O)[C@H](O)[C@]2(C)O`, for which the Potency entry was “inactive”.

Take `N#Cc1cc(-c2n[nH]c(-c3ccncc3)n2)ccn1`: the Potency result is “inactive”.

As to `Cc1cc(CNC(=O)c2cc(C(=O)NCc3ccc(F)c(C)c3)ncn2)ccc1F`, the Potency entry was “inactive”.

Take `C[C@]12CCC[C@](C)(C(=O)O)C1CCC13CC(CO)C(CCC12)C3` (stereo not given in full): the Potency entry is “inactive”.

In the case of `CCCC(C(=O)O)c1c(C)nc2ccc(Cl)cc2c1-c1ccccc1` (stereo not given), the Potency result was “inactive”.

In the case of `COc1ccc(CC(NC(C)=O)C(=O)O)cc1` (stereo not given), the Potency result is “inactive”.

Turning to `C=C1CC[C@@]2(OC1)O[C@H]1CC3[C@@H]4CC=C5C[C@H](O[C@H]6OC[C@@H](O)C(O)[C@@H]6O[C@@H]6O[C@@H](C)[C@H](O)[C@@H](O[C@@H]7O[C@H](CO)[C@@H](O)[C@H](O)[C@H]7O)[C@H]6O)C[C@@H](O)[C@]5(C)C4CC[C@]3(C)[C@H]1[C@@H]2C` (stereo not given in full), the Potency result is “inactive”.

Turning to `COCCN1CCC(C(=O)NO)(S(=O)(=O)c2ccc(Oc3ccc(OC(F)(F)F)cc3)cc2)CC1`, the Potency result was “inactive”.

Consider `COc1cccc(OC)c1-c1ccc(C[C@H](NC(=O)c2c(Cl)cccc2Cl)C(=O)O)cc1`, for which the Potency entry was “inactive”.

Take `Cc1onc(-c2c(Cl)cccc2Cl)c1CC(=O)NCc1ccc(OCC(F)(F)F)nc1`: the Potency result is “inactive”.

`COC(=O)C1=CO[C@@H](O[C@@H]2O[C@H](CO)[C@@H](O)[C@H](O)[C@H]2O)[C@@H]2C(CO)=CC[C@H]12`: the Potency result is “inactive”.

Consider `C=C1[C@@H]2CC[C@@]3(C)[C@H](c4ccoc4)OC(=O)C[C@]13O[C@H]1CC(=O)C(C)(C)[C@H](C(O)C(=O)OC)[C@]12C` (stereo not given in full), for which the Potency result is “inactive”.

As for `CCCCC(=O)N1c2ccccc2NC2=C(C(=O)CCC2)C1c1ccccc1Cl` (stereo not given), the Potency entry was “inactive”.

Consider `CCNC(=O)OC1CCN(c2nncc3cc(OC)c(OC)cc23)CC1`, for which the Potency result is “inactive”.
